# An excerpt weighted towards active compounds, which were near 11% of everything screened.
# Pf growth 96h: inhibits malaria parasite growth, 96 h | actives 6.9% (n = 320,000) | Potency, µM (titrated, usually from 28.7 µM), inactives show top-dose activity change, negative = inhibition, actives largely listed as inhibitors | P. falciparum luciferase reporter growth, 96 h; further: on the % scale 0 is the no-effect control and ±100 the full control effect
#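 96 h incubation, 37 C, 5% CO2, of luciferase-reporter P. falciparum-infected RBCs (2% hematocrit, 0.05% parasitemia final) with test compounds; endpoint luminescence.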
# AMA1 RON2 block: disrupts binding of P. falciparum AMA1 to RON2; AlphaScreen AMA1-biotinylated RON2 peptide binding; Potency, µM (doses to about 58.2 µM), for the others: at the highest dose activity change, negative = inhibition, usual class: inhibitors; actives 0.2% (n = 360,000); AID 720542;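 further: 0% = vehicle wells and -100% = peptide control; nearly all actives have a fitted effect of over 45% in size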
#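 AMA1 (3D7) with his tag at 25 nM final met compounds first, then biotinylated RON2 peptide at 25 nM; detection used donor plus acceptor beads, 10 µg/mL apiece, read by AlphaScreen after 30 min at room temperature.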
# Sm TGR block: blocks Schistosoma mansoni thioredoxin glutathione reductase | Potency, µM (series often up to 114 µM), inactives show at the highest dose activity change, negative = inhibition, actives largely listed as inhibitors | Q962Y6 | actives 3% (n = 360,000) | purified TGR, DTNB reduction, TNB absorbance 405 nm; further: on the % scale 0 is the no-effect control and ±100 the full control effect; nearly all actives have a fitted effect of over 60% in size
#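 Kinetic colorimetric format: TGR-catalysed, NADPH-driven DTNB reduction monitored via TNB absorbance. Enzyme dispensed at 20 nM; compound exposure 15 min at room temperature before reaction start.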
# NS1 inh: blocks influenza NS1 protein function | actives 0.4% (n = 270,000) | Potency, µM (titrated, usually from 46.1 µM), for the others: at the highest dose activity, positive = more growth; calls by dose curve; further: actives are rising curves; nearly all actives have a fitted effect of over 50% in size
#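 In this qHTS, NS1 from influenza A is expressed in budding yeast, where it slows growth. Cells are switched from glucose to 2% galactose medium (pH 6.0, -URA), treated with compound, and growth recovery is read at OD600.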
# Pf growth 48h: P. falciparum growth inhibition at 48 hours (one generation); P. falciparum luciferase growth in erythrocytes, 48 h; Potency, µM (top dose mostly 28.7 µM), for the others: top-dose activity change, negative = inhibition, most hits filed as inhibitors; actives 5.9% (n = 310,000); AID 504832; further: on the % scale 0 is the no-effect control and ±100 the full control effect
#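 Here the parasites carry a stable luciferase gene and grow inside erythrocytes in Albumax-based RPMI medium with compound for one erythrocytic cycle. Activity is scored as loss of luminescent signal.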
# An asterisk follows results filed as active; ? = inconclusive; / = no result shown; [ ] = another dose, or the depositor's remark. Unless noted, the call rests on the fitted dose curve; in most records, active means well fitted curve in the direction sought with a large enough effect; inconclusive means small, poorly fitted or top-dose-only effect, or another doubt; inactive means no such curve, though single readings can be large; an effect the other way counts as inactive or inconclusive. Potency means the concentration at half of the fitted maximal effect.
SMILES,Pf growth 96h,AMA1 RON2 block,Sm TGR block,NS1 inh,Pf growth 48h
N#CCCCC1(CCCC#N)OCCO1,/,6%,/,/,/
CCCCCCn1c(=O)n2n(c1=O)[C@@H]1CN(S(=O)(=O)c3ccc(C)cc3)C[C@]1(O)[C@@H](OC(=O)NCc1ccco1)C2,/,-8%,/,/,/
CCCn1cc(CN2CCC(n3nccc3NC(=O)CCOc3ccccc3)CC2)c(C)n1,?,1%,-2%,-10%,2%
COc1ccc(S(=O)(=O)CCC(=O)N2CCN(c3ccc(C(C)=O)cc3)CC2)cc1,8.3µM*,16%,-10%,-2%,-11%
CC(Nc1nc(-c2ccc(Cl)cc2)cs1)c1nc2cc(Cl)c(N3CCCCC3)cc2n1CCOCCO (stereo not given),/,34%,/,/,/
CN(C(=O)CSc1nc2ccc(NC(=O)c3ccccc3)cc2s1)c1ccccc1,/,/,0%,/,/
Cc1cc(C)cc(NC(=O)CSCc2cc(=O)n3ccsc3n2)c1,-28%,-6%,-6%,8%,-3%
COc1ccc(N(C(=O)C2COc3ccccc3O2)C(C(=O)NC2CCCCC2)c2ccccc2)cc1OC (stereo not given),?,-11%,1%,?,7.4µM*
CCn1c(OC)nc2c1c(=O)n(C)c(=O)n2C,3%,-3%,9%,-1%,0%
COc1ccc(CCNC(=O)C(C)n2c(=O)cc(C(F)(F)F)c3c(C)nn(C)c32)cc1OC (stereo not given),/,/,1%,/,/
Cc1cc(C)c(-c2cc(C(F)(F)F)no2)c(=O)[nH]1,12µM*,2%,-27%,1%,13%
O=C(NC1CCN(S(=O)(=O)c2ccccc2)CC1)c1cccc(F)c1,?,2%,2%,12%,23%
O=c1[nH]c(C2CCCN(S(=O)(=O)c3ccccc3Cl)C2)nc2c1nnn2Cc1ccc2c(c1)OCCO2 (stereo not given),13µM*,16%,8%,9%,?
Cc1ccc(N2CCN(c3ccc(NCc4nc5ccccc5n4C)cc3)CC2)cc1,5.2µM*,0%,-26%,-1%,13µM*
CCN(CC)C(=O)c1[nH]cnc1C(=O)N[C@@H](Cc1ccccc1)C(=O)OC(C)(C)C,?,34%,3%,-10%,0%
CC1CCCCC1NC(=O)CCNC(=O)N1CC(=O)Nc2ccccc21 (stereo not given),14%,-3%,-17%,5%,17%
CCOC(=O)c1c(C)n(Cc2ccccc2)c2ccc(OCC(O)Cn3nc(C)nc3C)cc12 (stereo not given),-3%,17%,-1%,-77%,?
Cc1ccccc1/C=C/c1nc2ccccc2c(=O)n1Cc1ccccc1,10µM*,-1%,3%,5%,?
Cc1ccc(OCC(=O)NCC(c2ccc(Cl)cc2)N2CCCCC2)cc1 (stereo not given),/,/,-3%,/,/
Cc1cc(C)c(OCCCCCn2ccnc2)c(C)c1,321%,4%,-4%,-13%,13µM*
Cc1c(NC(=O)CN2C(=O)NC3(CCCC3)C2=O)c(=O)n(-c2ccccc2)n1C,5%,-3%,10%,/,12%
O=C(O)CCCCCCCCCCCNC(=O)NC12CC3CC(CC(C3)C1)C2,2.1µM*,2%,-7%,/,30%
CCCCOc1ccc(/C=N/NC(=S)Nc2cccc(C)c2C)cc1,/,42%,-14%,-3%,?
CCCC(=O)N1CCc2cc(OC)c(OC)cc2C1COc1ccc2c(C)cc(=O)oc2c1 (stereo not given),/,/,7%,/,/
COc1ccc(-c2cc(=O)oc3c(C)c(OCC(=O)N(C)C)ccc23)cc1,?,5%,-2%,-27%,68%
SMILES,Pf growth 96h,AMA1 RON2 block,Sm TGR block,NS1 inh,Pf growth 48h
O=C(Nc1ccc(F)cc1F)c1cc(S(=O)(=O)N2CCCCC2)c[nH]1,/,/,-3%,/,/
O=c1c(Cl)c(N2CCN(S(=O)(=O)c3ccc(F)cc3)CC2)cnn1-c1cccc(Cl)c1,6.6µM*,12%,14%,2%,8.3µM*
COc1ccc(-n2c(Cc3cccn3C)nnc2SCC(=O)N2CCCc3ccccc32)cc1,13%,-12%,-14%,?,?
Cc1cccn2c(=O)nc(SCC(=O)N3N=C(c4cccs4)CC3c3ccc(F)cc3)nc12 (stereo not given),3.7µM*,16%,-1%,/,8.3µM*
Cc1ccc(N2C(=O)C(CC(=O)Nc3cccc(F)c3)N(C3CC3)C2=O)cc1 (stereo not given),-29%,3%,50µM*,-9%,20%
Cc1cccc(C)c1OCC(O)Cn1nnc2ccccc21 (stereo not given),-14%,3%,1%,-18%,17%
CCCCn1nc(NS(=O)(=O)c2cccc3nonc23)c2cc3cccc(C)c3nc21,?,-7%,-4%,-10%,?
Cc1cccc(S(=O)(=O)N2CCN(Cc3ccc4c(c3)OCO4)CC2)c1,0.74µM*,-16%,2%,7%,16%
Cc1cc(C)n(-c2nc3ccccc3nc2N2CCC(C)CC2)n1,/,20%,7%,-65%,9.3µM*
O=C(CCl)N1N=C(c2ccco2)CC1c1cccs1 (stereo not given),?,36%,3.2µM*,-20%,12µM*
Cc1nnsc1C(=O)N1CCCC(N2CCN(c3cccc(C(F)(F)F)c3)CC2)C1 (stereo not given),?,-4%,-15%,-6%,13µM*
CN(C(=O)c1cccc(N2C(=O)C3CC=CCC3C2=O)c1)C1CCCCC1 (stereo not given),10µM*,-5%,0%,-54%,?
Cc1sc(NC(=O)C2CCCCC2C(=O)O)c(C(N)=O)c1-c1ccc(C(C)(C)C)cc1 (stereo not given),34%,5%,-33%,6%,2%
CN1CCN(c2ccc(Cl)cc2NC(=O)c2ccc([N+](=O)[O-])cc2)CC1,?,0%,2%,8%,?
COCCN1CCC(CNCc2cn(-c3cc(C)ccc3C)nc2-c2ccccc2)C1 (stereo not given),?,-5%,5%,2%,4.7µM*
Cc1cc(Cl)c2oc(C(=O)NCCN3CCCCC3CO)c(C)c2c1 (stereo not given),13µM*,23%,4%,17%,?
CCC1CCc2sc(C(=O)NCC(c3ccc(OC)cc3)N3CCOCC3)cc2C1 (stereo not given),?,-3%,-3%,/,12µM*
O=C(c1cccc(S(=O)(=O)NCc2ccc3c(c2)OCO3)c1)N1CCCC1,18%,3%,-12%,/,?
O=C(COC(=O)Cc1ccc(Cl)cc1)NCc1ccco1,/,7%,/,/,/
Cc1cnc(NC(=O)c2ccc(-c3ccc([N+](=O)[O-])cc3)o2)s1,6.6µM*,75%,-11%,/,?
COc1ccc(-c2cc(CCC(=O)N3CCN(c4cc(C)ccc4C)CC3)[nH]n2)cc1,/,-5%,/,/,/
Cc1ccc(NS(=O)(=O)c2ccc3nc(-c4ccccc4)[nH]c3c2)cc1Cl,/,/,-6%,/,/
c1ccc2c(c1)Cc1ccccc1O2,118%,-12%,-8%,/,10%
CCN(CC(=O)Nc1ccc(OC)cc1)C(=O)Cc1cccs1,3%,7%,-32%,/,3%
CCCN1CCN(CCCNC(=O)Cn2c(-c3cccs3)cc3ccccc32)CC1,/,/,-14%,/,/
CCOc1ccccc1C(=O)N[C@H](C(=O)Nc1ccc(OC)c(S(=O)(=O)N2CCOCC2)c1)C(C)C,?,-17%,-5%,/,13µM*

# Source: PubChem (National Center for Advancing Translational Sciences (NCATS))
